Test results taken from the supplement of paper PMC4022240.
± gives the standard deviation.

How the values were obtained:
Test in all cases: peptide microarray binding signal (635 nm), min-max normalized on array (fraction of array maximum); higher = stronger binding
Conditions in all cases: peptide region: H2B 17-29
[1] = target: T1, HaloTag-ATRX ADD domain (163-292)
T1 chain: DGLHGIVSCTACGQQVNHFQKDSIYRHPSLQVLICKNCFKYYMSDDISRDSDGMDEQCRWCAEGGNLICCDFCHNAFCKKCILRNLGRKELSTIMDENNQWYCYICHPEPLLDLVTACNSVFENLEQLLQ
Method: (§1)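 Histone 13-mer peptides were synthesized as cellulose conjugates with a C-terminal 20-atom PEG linker and printed in triplicate on nitrocellulose. The sequence given is the unmodified backbone; PTMs (Kme1/2/3, Kac, Sph/Tph, Rme/Rme2a/Rme2s, Rcit) are listed in the label and the 'peptide modifications' condition. Slides were probed at 4 °C for 1 h with biotin-labelled (HQ)5-HaloTag reader fusions (ATRX-ADD, ING2-PHD) then streptavidin-Alexa647, or with rabbit histone antibodies then anti-rabbit Alexa647. The mean 635 nm signal of the triplicate spots was scaled 0-1 between the lowest and highest values on each array.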

[2] = target: HaloTag-ING2 PHD (mouse Ing2 200-280)
Method: as §1

[3] = target: anti-H3K4me3 antibody ab8580
Method: as §1

[4] = target: anti-H3K9me3 antibody ab8898
Method: as §1

[5] = peptide modifications: H2BK20ac H2BK24ac H2BK27ac H2BK28ac, binder concentration: 1:2,000 dilution
[6] = peptide modifications: H2BK20ac H2BK24ac H2BK27ac H2BK28ac, binder concentration: 1:10,000 dilution
[7] = peptide modifications: H2BK20ac H2BK23ac H2BK24ac, binder concentration: 1:2,000 dilution
[8] = peptide modifications: H2BK20ac H2BK23ac H2BK24ac, binder concentration: 1:10,000 dilution
[9] = peptide modifications: H2BK20ac H2BK27ac H2BK28ac, binder concentration: 1:2,000 dilution
[10] = peptide modifications: H2BK20ac H2BK27ac H2BK28ac, binder concentration: 1:10,000 dilution
[11] = peptide modifications: H2BK20ac, binder concentration: 1:2,000 dilution
[12] = peptide modifications: H2BK20ac, binder concentration: 1:10,000 dilution
[13] = peptide modifications: H2BK20ac H2BK23ac H2BK24ac H2BK27ac, binder concentration: 1:2,000 dilution
[14] = peptide modifications: H2BK20ac H2BK23ac H2BK24ac H2BK27ac, binder concentration: 1:10,000 dilution

What does the source list for AVTKAQKKDGKKR [H2B 17-29 A V T Kac A Q K Kac D G Kac Kac R]?
peptide microarray binding signal ([1]; peptide modifications: H2BK20ac H2BK24ac H2BK27ac H2BK28ac, binder concentration: 50 nM): 0.00276 ± 5.2e-05; peptide microarray binding signal ([1]; peptide modifications: H2BK20ac H2BK24ac H2BK27ac H2BK28ac, binder concentration: 500 nM): 0.00419 ± 0.00026; peptide microarray binding signal ([2]; peptide modifications: H2BK20ac H2BK24ac H2BK27ac H2BK28ac, binder concentration: 10 nM): 0.00436 ± 0.00021; peptide microarray binding signal ([2]; peptide modifications: H2BK20ac H2BK24ac H2BK27ac H2BK28ac, binder concentration: 100 nM): 0.00489 ± 0.00035; peptide microarray binding signal [3, 5]: 0.000472 ± 1.7e-05; peptide microarray binding signal [3, 6]: 0.000856 ± 8.9e-06; peptide microarray binding signal [4, 5]: 0.000468 ± 1.8e-05; peptide microarray binding signal [4, 6]: 0.000692 ± 7.3e-06

For AVTKAQKKDGKKR [H2B 17-29 A V T Kac A Q Kac Kac D G K K R], which “peptide microarray binding signal” value ([1]; peptide modifications: H2BK20ac H2BK23ac H2BK24ac, binder concentration: 50 nM) is on record?
Its value is 0.00661 ± 0.00032.

And the “peptide microarray binding signal” value ([1]; peptide modifications: H2BK20ac H2BK23ac H2BK24ac, binder concentration: 500 nM)?
The value was 0.0168 ± 0.0019.

What about the “peptide microarray binding signal” value ([2]; peptide modifications: H2BK20ac H2BK23ac H2BK24ac, binder concentration: 10 nM) of the same binder?
The value was 0.0274 ± 0.0038.

And the “peptide microarray binding signal” value ([2]; peptide modifications: H2BK20ac H2BK23ac H2BK24ac, binder concentration: 100 nM)?
Its value is 0.0204 ± 0.0078.

And the “peptide microarray binding signal” value [3, 7]?
Its value is 0.00636 ± 0.0011.

And the “peptide microarray binding signal” value [3, 8]?
Its value is 0.0024 ± 0.00011.

What about the “peptide microarray binding signal” value [4, 7] of the same binder?
The value was 0.00204 ± 0.00015.

What about the “peptide microarray binding signal” value [4, 8] of the same binder?
The value was 0.00208 ± 8.4e-05.

What does the source list for AVTKAQKKDGKKR [H2B 17-29 A V T Kac A Q K K D G Kac Kac R]?
peptide microarray binding signal ([1]; peptide modifications: H2BK20ac H2BK27ac H2BK28ac, binder concentration: 50 nM): 0.00398 ± 4.1e-05; peptide microarray binding signal ([1]; peptide modifications: H2BK20ac H2BK27ac H2BK28ac, binder concentration: 500 nM): 0.00567 ± 0.00013; peptide microarray binding signal ([2]; peptide modifications: H2BK20ac H2BK27ac H2BK28ac, binder concentration: 10 nM): 0.003819 ± 3.5e-05; peptide microarray binding signal ([2]; peptide modifications: H2BK20ac H2BK27ac H2BK28ac, binder concentration: 100 nM): 0.00404 ± 0.00021; peptide microarray binding signal [3, 9]: 0.000812 ± 0.00014; peptide microarray binding signal [3, 10]: 0.00114 ± 1.2e-05; peptide microarray binding signal [4, 9]: 0.0005135 ± 4.8e-06; peptide microarray binding signal [4, 10]: 0.00075 ± 7.9e-06

AVTKAQKKDGKKR [H2B 17-29 A V T Kac A Q K K D G K K R] was tested. Which “peptide microarray binding signal” value ([1]; peptide modifications: H2BK20ac, binder concentration: 50 nM) did it give?
Its value is 0.00492 ± 0.0007.

And the “peptide microarray binding signal” value ([1]; peptide modifications: H2BK20ac, binder concentration: 500 nM)?
The value was 0.00962 ± 0.0042.

What about the “peptide microarray binding signal” value ([2]; peptide modifications: H2BK20ac, binder concentration: 10 nM) of the same binder?
The value was 0.00448 ± 0.00039.

What about the “peptide microarray binding signal” value ([2]; peptide modifications: H2BK20ac, binder concentration: 100 nM) of the same binder?
The value was 0.00829 ± 0.0016.

What about the “peptide microarray binding signal” value [3, 11] of the same binder?
Its value is 0.000378 ± 2.7e-05.

What about the “peptide microarray binding signal” value [3, 12] of the same binder?
The value was 0.0012 ± 4.3e-05.

What about the “peptide microarray binding signal” value [4, 11] of the same binder?
Its value is 0.000483 ± 1.2e-05.

What about the “peptide microarray binding signal” value [4, 12] of the same binder?
Its value is 0.000807 ± 2.5e-05.

Which results are given for AVTKAQKKDGKKR [H2B 17-29 A V T Kac A Q Kac Kac D G Kac K R]?
peptide microarray binding signal ([1]; peptide modifications: H2BK20ac H2BK23ac H2BK24ac H2BK27ac, binder concentration: 50 nM): 0.00357 ± 0.00035; peptide microarray binding signal ([1]; peptide modifications: H2BK20ac H2BK23ac H2BK24ac H2BK27ac, binder concentration: 500 nM): 0.00643 ± 0.00011; peptide microarray binding signal ([2]; peptide modifications: H2BK20ac H2BK23ac H2BK24ac H2BK27ac, binder concentration: 10 nM): 0.00579 ± 0.00026; peptide microarray binding signal ([2]; peptide modifications: H2BK20ac H2BK23ac H2BK24ac H2BK27ac, binder concentration: 100 nM): 0.00702 ± 0.00069; peptide microarray binding signal [3, 13]: 0.00136 ± 0.0002; peptide microarray binding signal [3, 14]: 0.00131 ± 2.6e-05; peptide microarray binding signal [4, 13]: 0.000982 ± 0.00011; peptide microarray binding signal [4, 14]: 0.0011 ± 2.2e-05
